Source: PubChem
hgDAF-12 ag – agonists of H. glycines DAF-12 nuclear receptor. HEK293 GAL4-hgDAF12 UAS-luciferase reporter, agonist luminescence; normalized to butyrate control. activation, % at 6.8 µM. 1.8% of 370,000 active. AID 687014;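 active = activation above a cutoff set at the mean of all screened compounds plus 3 SD, cut at about 10% in these data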
DAX1 inh-1 – blocks DAX1 repression of SF-1 activated StAR promoter; inhibition, % at 6.8 µM; HEK293T StAR-luciferase reporter, SF-1/DAX-1 repression relief; AID 652010; 1.1% of 370,000 active;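 active = inhibition above the mean over all tested compounds plus 3 SD, cut at about 3.6% in these data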;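 note: higher inhibition means more luminescence from relief of DAX-1 repression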
hcDAF-12 act – activators of H. contortus DAF-12 nuclear receptor | HEK293 hcDAF-12 lit1-tk-luc reporter, luminescence; 0% DMSO, 100% Δ7-dafachronic acid | activation, % at 6.8 µM | 1.4% of 370,000 active | AID 652067;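 active = activation above the mean of all tested compounds plus 3 SD, cut at about 5.5% in these data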
DAX1 inh-2 – NR0B1 (DAX1) inhibition. P51843. AID 504766. HEK293 Gal4-DAX1 luciferase reporter, luminescence. 0.99% of 340,000 active. inhibition, % at 6.75 µM;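 active = inhibition above the mean over all tested compounds plus 3 SD, cut at about 4.2% in these data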;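 note: inhibition shows as a rise in luminescence from relieved DAX1 repression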
Target sequence (P51843 207-470 limits assumed): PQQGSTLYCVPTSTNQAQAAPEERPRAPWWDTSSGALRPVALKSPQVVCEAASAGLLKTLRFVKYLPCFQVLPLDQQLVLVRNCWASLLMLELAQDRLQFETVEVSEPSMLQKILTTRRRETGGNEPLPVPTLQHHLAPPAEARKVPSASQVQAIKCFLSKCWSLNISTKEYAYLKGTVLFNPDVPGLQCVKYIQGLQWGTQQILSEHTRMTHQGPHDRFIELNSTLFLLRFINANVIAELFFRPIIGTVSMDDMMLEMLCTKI
ssDAF-12 act – activators of S. stercoralis DAF-12 nuclear receptor; 1% of 370,000 active; HEK293 ssDAF-12/GRIP1 lit1-tk-luc reporter, luminescence; % of 3 µM dafachronic acid response; activation, % at 6.8 µM;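 active = activation above the mean over all tested compounds plus 3 SD, cut at about 0.9% in these data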
LXR ag – counter-screen for hcDAF-12 agonists: agonists of human LXR-beta. shares compounds with hcDAF-12 act. HEK293 Gal4-LXR tk-luc reporter, luminescence, 24 h; normalized: DMSO 0%, positive control 100%. activation, % at 6.8 µM. 3,400 tested, under 10 active. AID 743027;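 active = mean percent activation of the reporter above a cutoff set as the average over tested compounds plus their standard deviation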
Target sequence (P55055 whole entry, looked up, the tested form may be a part): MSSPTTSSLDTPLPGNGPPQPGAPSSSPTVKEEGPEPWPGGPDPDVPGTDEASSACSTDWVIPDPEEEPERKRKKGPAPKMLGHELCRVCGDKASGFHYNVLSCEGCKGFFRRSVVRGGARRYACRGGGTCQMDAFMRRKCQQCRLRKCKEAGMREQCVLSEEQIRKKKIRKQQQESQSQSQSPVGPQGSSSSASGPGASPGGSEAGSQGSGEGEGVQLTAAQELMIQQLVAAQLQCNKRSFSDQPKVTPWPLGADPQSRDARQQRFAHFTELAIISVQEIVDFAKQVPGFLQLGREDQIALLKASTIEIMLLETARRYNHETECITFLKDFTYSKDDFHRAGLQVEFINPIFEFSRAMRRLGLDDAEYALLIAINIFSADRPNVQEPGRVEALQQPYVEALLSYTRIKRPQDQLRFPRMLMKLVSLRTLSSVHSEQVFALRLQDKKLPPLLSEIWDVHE
hcDAF12 conf – hcDAF-12 agonism, confirmation assay; shares compounds with hcDAF-12 act; HEK293 hcDAF-12 lit1-tk-luc reporter, luminescence; % of Δ7-dafachronic acid response; activation, % at 6.8 µM; 61% of 3,400 active; AID 743032;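 active = mean activation across triplicate tests above the threshold derived from the earlier primary screen, cut at about 5.5% in these data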
hgDAF12 ag – hgDAF-12 agonism, confirmation assay; HEK293 GAL4-hgDAF12 luciferase reporter, agonist mode; percent of butyrate response; 80% of 3,300 active; AID 743050; shares compounds with hgDAF-12 ag; activation, % at 6.8 µM;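 active = mean activation over triplicate wells above the hit cutoff derived from the earlier primary screen, cut at about 11% in these data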
LXR ag 2 – LXR-beta agonism as DAF-12 counter-screen; HEK293 Gal4-LXR luciferase reporter, 24 h; AID 743051; activation, % at 6.8 µM; shares compounds with hgDAF-12 ag; 3,300 tested, under 10 active;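 active = mean activation of the triplicate above a set limit carried over from the primary screen, none filed active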
Of the large screens only hits and unclear results are named; the others gave an inactive call (follow-up assays come after a bar, where shown). Hits are enriched below; roughly 4.1% of the tested compounds scored in any of these assays.

Cc1ccc(NC(=O)c2ccc(CS(=O)(=O)Cc3ccccc3C)o2)cc1C	none (no result: DAX1 inh-2)
O=C(c1cc(-c2ccc(O)cc2)on1)N1CCCCCC1	hgDAF-12 ag 13.7, hcDAF-12 act 6.8, DAX1 inh-2 5.1 | LXR ag inactive | hcDAF12 conf inactive | hgDAF12 ag 16.7 | LXR ag 2 inactive
Cn1c(NC(=O)c2ccc(F)cc2)nc2ccccc21	hgDAF-12 ag 19, hcDAF-12 act 14, ssDAF-12 act 1.9 | LXR ag inactive | hcDAF12 conf 15 | hgDAF12 ag 21 | LXR ag 2 inactive
COC(=O)[C@]12C[C@H](CC(=O)NCCc3ccccc3OC)C(=O)N(Cc3ccccc3)C1=C[C@H](COCc1ccccc1)O[C@@H]2C	none (no result: DAX1 inh-2)
Cc1cc(C)c2c(N)c(C(=O)Nc3ccc(F)cc3)sc2n1	hgDAF-12 ag 14, hcDAF-12 act 8.8 | LXR ag inactive | hcDAF12 conf 16 | hgDAF12 ag 24 | LXR ag 2 inactive
C[C@H]1[C@@H](C(=O)N2CCCC2)Cc2nc3ccccc3nc2C[C@@H]1c1ccccc1	none (no result: DAX1 inh-2)
O=C(N/N=C/c1cccs1)c1n[nH]c2c1CCC2	hgDAF-12 ag 14, hcDAF-12 act 7.1, ssDAF-12 act 1.8 | LXR ag inactive | hcDAF12 conf inactive | hgDAF12 ag 14 | LXR ag 2 inactive
COc1ccc(C2NC(=S)N(Cc3ccc(Cl)cc3)C(C)=C2C(C)=O)cc1 (stereo not given)	none (no result: DAX1 inh-2)
Cc1c(NC(=O)CSc2ncnc3c2cnn3-c2ccccc2)c(=O)n(-c2ccccc2)n1C	none
Brc1ccc(Nc2nc(-c3cccnc3)cs2)cc1	hgDAF-12 ag 23.1, hcDAF-12 act 8.0 | LXR ag inactive | hcDAF12 conf 11.3 | hgDAF12 ag 13.2 | LXR ag 2 inactive
COc1ccc(CN(CCN2CCOCC2)C(=O)c2cccc(F)c2F)cc1OC	none (no result: DAX1 inh-2)
CC(C)Cc1cc(C(=O)Nc2cccc(O)c2)no1	hgDAF-12 ag 18, hcDAF-12 act 8.4 | LXR ag inactive | hcDAF12 conf 6.5 | hgDAF12 ag 19 | LXR ag 2 inactive
COc1ccc(NC(=S)Nc2ccccn2)cc1	hgDAF-12 ag 14.8, hcDAF-12 act 11.4, ssDAF-12 act 1.7 | LXR ag inactive | hcDAF12 conf inactive | hgDAF12 ag 13.1 | LXR ag 2 inactive
CC(=O)Nc1cc2nc3ccccc3oc-2cc1=O	none (no result: DAX1 inh-2)
Cc1ccc(NC(=O)CSCc2ccco2)cc1	hgDAF-12 ag 17.0, hcDAF-12 act 8.0, ssDAF-12 act 1.3 | LXR ag inactive | hcDAF12 conf inactive | hgDAF12 ag 13.0 | LXR ag 2 inactive
C[C@]12C(=O)N(c3ccccc3)C(=O)N1[C@@H]1c3ccccc3OC[C@@H]1[C@H]2c1ccccc1	none
N#C/C(=C\c1ccc(OCc2ccc(C(=O)O)cc2)cc1)C(=O)N1CCOCC1	hgDAF-12 ag 19, hcDAF-12 act 14, ssDAF-12 act 1.6 | LXR ag inactive | hcDAF12 conf 7.8 | hgDAF12 ag 21 | LXR ag 2 inactive
COC(=O)Cc1nnn2c1[C@H](C)[C@@H](OC)c1ccc(C(F)(F)F)cc1-2	none (no result: DAX1 inh-2)
O=C(NCCc1ccc2c(c1)OCCO2)c1ccc(F)cc1	none
O=C(c1cc(-c2ccc(Cl)cc2Cl)on1)N1CCCCCC1	hgDAF-12 ag 16.0, hcDAF-12 act 8.8 | LXR ag inactive | hcDAF12 conf 8.3 | hgDAF12 ag 18.2 | LXR ag 2 inactive
COc1cccc(CCNS(=O)(=O)c2c(C)n[nH]c2C)c1	none (no result: DAX1 inh-2)
CC1CCC(NC(=O)c2ccc3c(c2)OCO3)CC1 (stereo not given)	hgDAF-12 ag 15, DAX1 inh-1 9.1, hcDAF-12 act 9.0 | LXR ag inactive | hcDAF12 conf 8.6 | hgDAF12 ag 19 | LXR ag 2 inactive
Nc1nc(-c2cc(-c3ccccc3)no2)cs1	hgDAF-12 ag 17.9, hcDAF-12 act 7.9 | LXR ag inactive | hcDAF12 conf inactive | hgDAF12 ag 20.9 | LXR ag 2 inactive
O=C(NC(=S)Nc1ccc2c(c1)OCO2)c1ccccc1	hgDAF-12 ag 15, hcDAF-12 act 8.7 | LXR ag inactive | hcDAF12 conf 6.1 | hgDAF12 ag 20 | LXR ag 2 inactive
Brc1ccc(C2Nc3cccc4cccc(c34)N2)cc1	none
COc1ccc(C2=Nn3c(nnc3-c3ccccc3Cl)SC2)cc1OC1CCOC1 (stereo not given)	none
CCOC(=O)N[C@@H](Cc1cccnc1)C(=O)N1CCC[C@H]1C(=O)NCCc1ccccc1Cl	none (no result: DAX1 inh-2)
CC1=NC(=O)C(N=Nc2cccc(O)c2)N1c1ccccc1 (stereo not given)	hgDAF-12 ag 14, hcDAF-12 act 9.3 | LXR ag inactive | hcDAF12 conf 12 | hgDAF12 ag 16 | LXR ag 2 inactive
CN(C)/C=N/C1=C(C#N)C(c2cccs2)c2ccc3ccccc3c2O1 (stereo not given)	hgDAF-12 ag 24, hcDAF-12 act 9.4, ssDAF-12 act 1.0 | LXR ag inactive | hcDAF12 conf 8.5 | hgDAF12 ag 14 | LXR ag 2 inactive
O=C(O)C1=C(C(=O)Nc2ccc(F)c(Cl)c2)CCCC1	none
COc1ccc(OC)c(/C=C/C(=O)Nc2ccc3c(c2)CCC3)c1	none
Cc1cc(N)n(-c2cc(C)c3ccccc3n2)n1	hgDAF-12 ag 16.6, hcDAF-12 act 9.9, ssDAF-12 act 1.6 | LXR ag inactive | hcDAF12 conf 13.5 | hgDAF12 ag 17.1 | LXR ag 2 inactive
Cc1ccc(C2CCC3(CCC(=O)N3CCOC(=O)Nc3ccc(F)cc3)CC2)cc1 (stereo not given)	none (no result: DAX1 inh-2)
Cc1nc(SCC(N)=O)[nH]c(=O)c1C	none (no result: DAX1 inh-1, DAX1 inh-2)
O=C(c1cccc(F)c1)n1ccc2ccc(-c3ccc4ccn(Cc5ccccc5)c4c3)cc21	none (no result: DAX1 inh-2)
COc1cc2ccccc2cc1C(=O)Nc1ccc(C)cc1	hgDAF-12 ag 19, hcDAF-12 act 17, DAX1 inh-2 5.9, ssDAF-12 act 1.0 | LXR ag inactive | hcDAF12 conf 12 | hgDAF12 ag 20 | LXR ag 2 inactive
